This note sets out measurements from ChEMBL document CHEMBL1961873, “Compounds: GSK PKIS; Assays: Nanosyn kinase panel” (2012).

In experiment [1] the test system is Tyrosine-protein kinase ABL1 (Homo sapiens), P00519 [T315I]. The note with it: at 1 µM.
Experiment [2] deals with Tyrosine-protein kinase ABL1 (Homo sapiens), P00519 [Y253F]. The note with it: at 0.1 µM.
For experiment [3] the test system is unchanged. The note with it: at 1 µM.
The target in experiment [4] is Tyrosine-protein kinase ABL1 (Homo sapiens) (UniProt P00519). The note with it: at 0.1 µM.
The target is the same in experiment [5]. As to conditions: at 1 µM.
Experiment [6] addresses ALK tyrosine kinase receptor (Homo sapiens) (UniProt Q9UM73). As to conditions: at 0.1 µM.
Experiment [7] shares this target. As to conditions: at 1 µM.
Experiment [8] has as its target Tyrosine-protein kinase ABL2 (Homo sapiens) (UniProt P42684). As to conditions: at 0.1 µM.
The target is the same in experiment [9]. The note with it: at 1 µM.
Experiment [10] has as its target Tyrosine-protein kinase receptor UFO (Homo sapiens) (UniProt P30530). As to conditions: at 0.1 µM.
For experiment [11] the target is unchanged. The note with it: at 1 µM.
The target in experiment [12] is Tyrosine-protein kinase Blk (Homo sapiens) (UniProt P51451). The note with it: at 0.1 µM.
Chain of Tyrosine-protein kinase Blk (Homo sapiens) (P51451 2-505 limits assumed): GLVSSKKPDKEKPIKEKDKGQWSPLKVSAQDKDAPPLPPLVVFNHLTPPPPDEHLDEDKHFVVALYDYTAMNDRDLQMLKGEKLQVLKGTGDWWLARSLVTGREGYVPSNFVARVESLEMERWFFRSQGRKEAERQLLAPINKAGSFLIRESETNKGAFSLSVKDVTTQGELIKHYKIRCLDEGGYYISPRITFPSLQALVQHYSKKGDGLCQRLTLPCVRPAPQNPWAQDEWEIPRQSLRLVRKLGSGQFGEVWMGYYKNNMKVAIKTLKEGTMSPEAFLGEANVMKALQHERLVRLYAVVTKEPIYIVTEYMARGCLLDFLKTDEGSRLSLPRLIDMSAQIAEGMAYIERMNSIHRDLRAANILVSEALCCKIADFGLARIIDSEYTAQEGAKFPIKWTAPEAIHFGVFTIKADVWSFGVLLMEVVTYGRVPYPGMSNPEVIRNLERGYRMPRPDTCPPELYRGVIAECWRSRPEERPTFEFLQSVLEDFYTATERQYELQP
Experiment [13] has the same target. The note with it: at 1 µM.
Experiment [14] addresses T1, Cytoplasmic tyrosine-protein kinase BMX (Homo sapiens) (UniProt P51813).
T1 sequence (whole entry): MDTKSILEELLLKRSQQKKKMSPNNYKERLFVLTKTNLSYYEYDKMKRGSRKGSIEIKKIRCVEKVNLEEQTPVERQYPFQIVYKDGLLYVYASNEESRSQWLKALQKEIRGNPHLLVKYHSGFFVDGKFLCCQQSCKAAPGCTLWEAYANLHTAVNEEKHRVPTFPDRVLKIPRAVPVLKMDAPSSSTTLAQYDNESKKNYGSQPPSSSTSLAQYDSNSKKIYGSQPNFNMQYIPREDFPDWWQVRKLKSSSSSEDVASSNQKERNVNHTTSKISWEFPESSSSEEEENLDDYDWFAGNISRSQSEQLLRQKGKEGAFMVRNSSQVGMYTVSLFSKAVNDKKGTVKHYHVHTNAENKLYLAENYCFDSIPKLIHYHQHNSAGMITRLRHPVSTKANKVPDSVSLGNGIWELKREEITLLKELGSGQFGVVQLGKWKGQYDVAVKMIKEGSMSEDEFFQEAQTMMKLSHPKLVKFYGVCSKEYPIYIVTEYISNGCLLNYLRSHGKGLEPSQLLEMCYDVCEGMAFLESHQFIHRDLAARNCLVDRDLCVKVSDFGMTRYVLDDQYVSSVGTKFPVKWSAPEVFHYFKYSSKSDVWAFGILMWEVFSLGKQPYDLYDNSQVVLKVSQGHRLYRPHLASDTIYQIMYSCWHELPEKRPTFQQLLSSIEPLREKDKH
The note with it: at 0.1 µM.

Experiment [15] concerns the target T1, Cytoplasmic tyrosine-protein kinase BMX (Homo sapiens). The note with it: at 1 µM.
For experiment [16], the target named is Protein-tyrosine kinase 6 (Homo sapiens) (UniProt Q13882). The note with it: at 0.1 µM.
Chain of Protein-tyrosine kinase 6 (Homo sapiens) (Q13882 whole entry, looked up): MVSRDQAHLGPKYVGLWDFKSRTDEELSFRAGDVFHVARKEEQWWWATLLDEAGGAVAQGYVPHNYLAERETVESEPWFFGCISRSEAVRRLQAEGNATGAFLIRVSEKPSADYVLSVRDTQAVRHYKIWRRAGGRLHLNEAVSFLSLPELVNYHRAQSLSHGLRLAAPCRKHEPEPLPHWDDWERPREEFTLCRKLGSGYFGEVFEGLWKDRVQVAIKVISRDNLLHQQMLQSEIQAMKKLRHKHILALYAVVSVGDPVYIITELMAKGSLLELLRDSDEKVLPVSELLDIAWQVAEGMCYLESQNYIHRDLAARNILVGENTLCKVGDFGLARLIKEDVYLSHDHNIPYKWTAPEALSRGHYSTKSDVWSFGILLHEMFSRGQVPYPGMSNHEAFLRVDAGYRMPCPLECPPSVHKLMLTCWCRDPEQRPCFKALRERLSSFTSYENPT
Experiment [17] shares this target. As to conditions: at 1 µM.
Experiment [18] deals with Tyrosine-protein kinase BTK (Homo sapiens) (UniProt Q06187). The note with it: at 0.1 µM.
Chain of Tyrosine-protein kinase BTK (Homo sapiens) (Q06187 whole entry): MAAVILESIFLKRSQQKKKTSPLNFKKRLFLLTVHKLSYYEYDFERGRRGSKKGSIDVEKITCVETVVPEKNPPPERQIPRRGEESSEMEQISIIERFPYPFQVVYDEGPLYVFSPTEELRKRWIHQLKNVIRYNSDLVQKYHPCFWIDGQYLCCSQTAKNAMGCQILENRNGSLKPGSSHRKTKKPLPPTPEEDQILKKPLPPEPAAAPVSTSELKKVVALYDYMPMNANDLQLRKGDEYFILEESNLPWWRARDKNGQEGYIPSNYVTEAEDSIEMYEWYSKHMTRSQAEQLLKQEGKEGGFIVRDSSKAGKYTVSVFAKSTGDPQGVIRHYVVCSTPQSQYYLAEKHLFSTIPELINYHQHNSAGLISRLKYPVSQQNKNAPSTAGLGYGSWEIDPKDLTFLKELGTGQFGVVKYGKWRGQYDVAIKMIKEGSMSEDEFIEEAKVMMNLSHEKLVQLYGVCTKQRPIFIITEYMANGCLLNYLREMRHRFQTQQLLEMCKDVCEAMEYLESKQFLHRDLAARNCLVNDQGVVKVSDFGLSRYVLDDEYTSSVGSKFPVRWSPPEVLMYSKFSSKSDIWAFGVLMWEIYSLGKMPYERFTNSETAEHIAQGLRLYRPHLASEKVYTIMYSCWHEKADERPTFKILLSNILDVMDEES
For experiment [19] the target is unchanged. As to conditions: at 1 µM.
Experiment [20] concerns the target Tyrosine-protein kinase CSK (Homo sapiens) (UniProt P41240). The note with it: at 0.1 µM.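 Also: value given is the averaged percent inhibition of CSK kinase activity, from the GSK PKIS kinase inhibitor set screening panel.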

Chain of ALK tyrosine kinase receptor (Homo sapiens) (Q9UM73 19-1620 limits assumed): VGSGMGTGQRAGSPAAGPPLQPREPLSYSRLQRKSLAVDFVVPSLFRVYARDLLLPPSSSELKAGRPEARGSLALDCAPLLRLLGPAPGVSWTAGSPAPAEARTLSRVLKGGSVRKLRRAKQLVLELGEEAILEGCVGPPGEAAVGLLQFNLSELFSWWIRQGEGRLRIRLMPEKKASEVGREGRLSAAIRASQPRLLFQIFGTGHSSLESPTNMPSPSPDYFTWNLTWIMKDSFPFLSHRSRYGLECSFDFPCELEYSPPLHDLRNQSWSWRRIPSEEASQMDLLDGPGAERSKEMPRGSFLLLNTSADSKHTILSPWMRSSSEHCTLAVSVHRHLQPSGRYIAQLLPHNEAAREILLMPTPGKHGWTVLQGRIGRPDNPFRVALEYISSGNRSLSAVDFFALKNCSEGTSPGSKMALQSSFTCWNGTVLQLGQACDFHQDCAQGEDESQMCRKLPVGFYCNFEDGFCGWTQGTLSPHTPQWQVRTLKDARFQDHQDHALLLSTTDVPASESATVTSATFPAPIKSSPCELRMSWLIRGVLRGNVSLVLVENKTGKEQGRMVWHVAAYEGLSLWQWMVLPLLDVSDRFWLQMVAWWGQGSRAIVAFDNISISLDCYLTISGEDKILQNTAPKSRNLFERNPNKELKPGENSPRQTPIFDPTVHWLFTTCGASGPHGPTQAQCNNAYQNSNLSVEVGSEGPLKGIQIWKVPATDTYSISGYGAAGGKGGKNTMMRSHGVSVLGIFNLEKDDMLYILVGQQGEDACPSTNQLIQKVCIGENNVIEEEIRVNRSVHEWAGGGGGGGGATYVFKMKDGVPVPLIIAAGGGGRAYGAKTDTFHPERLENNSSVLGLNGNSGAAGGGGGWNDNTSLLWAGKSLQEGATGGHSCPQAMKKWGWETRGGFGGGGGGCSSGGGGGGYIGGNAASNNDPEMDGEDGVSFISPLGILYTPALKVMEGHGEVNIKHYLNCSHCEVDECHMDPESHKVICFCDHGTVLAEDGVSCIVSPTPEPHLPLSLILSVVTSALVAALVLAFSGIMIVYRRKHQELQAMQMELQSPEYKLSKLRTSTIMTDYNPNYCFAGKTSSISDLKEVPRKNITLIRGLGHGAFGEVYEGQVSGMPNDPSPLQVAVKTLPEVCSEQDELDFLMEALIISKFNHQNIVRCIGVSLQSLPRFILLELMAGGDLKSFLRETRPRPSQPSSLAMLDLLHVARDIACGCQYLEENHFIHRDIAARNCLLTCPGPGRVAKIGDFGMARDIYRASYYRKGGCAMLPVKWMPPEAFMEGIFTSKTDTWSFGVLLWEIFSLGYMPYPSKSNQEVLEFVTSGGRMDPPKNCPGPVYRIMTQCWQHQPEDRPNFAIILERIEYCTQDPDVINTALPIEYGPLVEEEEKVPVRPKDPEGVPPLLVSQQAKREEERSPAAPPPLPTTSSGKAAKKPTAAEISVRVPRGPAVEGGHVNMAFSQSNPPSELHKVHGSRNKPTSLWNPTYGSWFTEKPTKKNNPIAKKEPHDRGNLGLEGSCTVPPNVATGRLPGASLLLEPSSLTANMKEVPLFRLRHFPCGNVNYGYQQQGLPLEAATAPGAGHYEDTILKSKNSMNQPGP
Chain of Tyrosine-protein kinase ABL2 (Homo sapiens) (P42684 whole entry): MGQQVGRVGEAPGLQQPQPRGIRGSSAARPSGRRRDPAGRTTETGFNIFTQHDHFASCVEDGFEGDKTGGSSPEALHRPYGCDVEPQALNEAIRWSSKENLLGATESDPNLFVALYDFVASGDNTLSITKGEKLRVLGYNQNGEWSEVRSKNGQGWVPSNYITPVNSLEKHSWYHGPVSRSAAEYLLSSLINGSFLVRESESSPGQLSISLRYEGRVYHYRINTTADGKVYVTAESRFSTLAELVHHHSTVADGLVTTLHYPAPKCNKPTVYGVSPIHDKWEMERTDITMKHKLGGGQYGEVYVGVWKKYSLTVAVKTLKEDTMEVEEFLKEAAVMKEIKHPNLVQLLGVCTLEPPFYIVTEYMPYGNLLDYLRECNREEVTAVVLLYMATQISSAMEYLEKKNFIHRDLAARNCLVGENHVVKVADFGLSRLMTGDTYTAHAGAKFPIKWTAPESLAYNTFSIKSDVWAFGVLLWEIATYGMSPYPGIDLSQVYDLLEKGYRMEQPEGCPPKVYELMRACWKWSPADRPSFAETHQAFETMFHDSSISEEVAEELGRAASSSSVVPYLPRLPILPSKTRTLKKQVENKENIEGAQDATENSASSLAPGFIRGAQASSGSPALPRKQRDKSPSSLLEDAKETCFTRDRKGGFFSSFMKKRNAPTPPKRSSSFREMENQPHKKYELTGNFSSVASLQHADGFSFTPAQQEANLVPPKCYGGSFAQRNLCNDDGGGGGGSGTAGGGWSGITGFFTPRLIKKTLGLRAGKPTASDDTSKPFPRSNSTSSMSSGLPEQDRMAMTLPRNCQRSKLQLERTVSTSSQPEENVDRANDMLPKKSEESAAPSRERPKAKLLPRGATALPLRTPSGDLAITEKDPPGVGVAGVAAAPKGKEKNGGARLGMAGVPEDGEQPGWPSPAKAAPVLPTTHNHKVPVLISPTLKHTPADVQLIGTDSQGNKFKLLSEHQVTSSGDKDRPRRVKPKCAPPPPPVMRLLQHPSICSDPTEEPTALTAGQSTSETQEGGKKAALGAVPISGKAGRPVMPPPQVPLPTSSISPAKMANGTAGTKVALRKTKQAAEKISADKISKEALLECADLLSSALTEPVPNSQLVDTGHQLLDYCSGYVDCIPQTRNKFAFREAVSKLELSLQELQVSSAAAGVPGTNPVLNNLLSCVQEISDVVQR
Chain of Tyrosine-protein kinase CSK (Homo sapiens) (P41240 2-450 limits assumed): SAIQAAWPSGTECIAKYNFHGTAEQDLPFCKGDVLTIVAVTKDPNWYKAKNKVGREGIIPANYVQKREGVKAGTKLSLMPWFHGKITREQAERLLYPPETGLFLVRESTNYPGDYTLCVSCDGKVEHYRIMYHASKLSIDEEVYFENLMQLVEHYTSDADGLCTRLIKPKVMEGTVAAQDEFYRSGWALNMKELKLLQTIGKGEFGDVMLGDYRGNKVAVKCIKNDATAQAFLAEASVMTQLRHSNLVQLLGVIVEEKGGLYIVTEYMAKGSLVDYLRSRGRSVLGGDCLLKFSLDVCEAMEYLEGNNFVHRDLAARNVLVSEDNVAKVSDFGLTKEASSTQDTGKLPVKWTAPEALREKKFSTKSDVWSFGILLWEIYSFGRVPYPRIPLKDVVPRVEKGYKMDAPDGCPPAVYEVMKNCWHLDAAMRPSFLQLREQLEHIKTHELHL

The inhibition is the drop in the measured response relative to a control, in per cent. `Oc1cccc(-c2nc(-c3ccccc3)[nH]c2-c2ccncc2)c1`: the inhibition in experiment [1] was determined as 8.47%; in [2], 11.9%; in [3], 44.9%; in experiment [4], 8.48%; in experiment [5] it was 43.3%; in experiment [6], 3.1%. Moreover, the inhibition in [7] is 4.75%; in experiment [8] it was 13.2%; in [9], 50.8%; in experiment [10], -4.03%; in experiment [11], -0.19%; in experiment [12], 2.99%. The inhibition in [13] came to 8.82%; in experiment [14], 7.29%; in experiment [15], 8.97%; in experiment [16], 13%; in [17], 55.4%; in experiment [18], 2.03%. The inhibition in experiment [19] amounted to 2.36%; in [20], 6.74%.

On to `CN(C)c1cc2c(Nc3ccc4c(cnn4Cc4ccccc4)c3)ncnc2cn1`, for which the inhibition in experiment [1] was -1.27%; in experiment [2], 1.19%; in [3] it was 3.05%; in experiment [4], 2.46%; in experiment [5], 5.43%; in experiment [6] it was 2.86%. Besides, the inhibition is 4.13% in [7]; 1.06% in experiment [8]; 8.48% in experiment [9]; -6.03% in experiment [10]; -3.44% in [11]; 3.2% in experiment [12]. The inhibition worked out at 22.6% in experiment [13]; 3.53% in experiment [14]; 20.8% in experiment [15]; 5.3% in experiment [16]; 29.2% in experiment [17]; 1.09% in experiment [18]. Further, the inhibition was found to be 9.11% in experiment [19] and 6.06% in [20].

Consider `CN(c1ccc(NC(=O)Nc2ccc(OC(F)(F)F)cc2)cc1)c1ccnc(Nc2cccc(S(N)(=O)=O)c2)n1`, for which the inhibition amounted to 86.2% in experiment [1]; 39.2% in experiment [2]; 81.5% in [3]; 14.3% in [4]; 71% in experiment [5]; 1.46% in experiment [6]. Further, the inhibition in experiment [7] was 4.22%; in experiment [8], 20.2%; in [9] it was 71.9%; in [10], -2.29%; in [11] it was 16.2%; in experiment [12] it was 29.4%. In addition, the inhibition was 86.3% in experiment [13]; 5.28% in [14]; 26.1% in experiment [15]; 16.1% in [16]; 77.1% in experiment [17]; 0.33% in experiment [18]. For the same compound, the inhibition in experiment [19] was found to be 5.19%; in [20], 3.6%.

As for `COc1cccc(-n2ncc3c(N/N=C/c4ccc(S(C)(=O)=O)cc4)ncnc32)c1`, the inhibition was 87% in [1]; 86.2% in [2]; 94.7% in [3]; 62% in [4]; 73% in experiment [5]; -3.22% in experiment [6]. In addition, the inhibition in [7] is -1.6%; in experiment [8] it was 45.4%; in experiment [9], 61.7%; in experiment [10], -1.8%; in [11], 1.34%; in experiment [12] it was 7.91%. Besides, the inhibition is 38.4% in experiment [13]; 10.1% in [14]; 30.7% in experiment [15]; 6.33% in [16]; 26.8% in experiment [17]; -4.35% in [18]. The inhibition in experiment [19] was -3.39%; in [20] it was 5.8%.

On to `CN(C)C(=O)O[C@H]1CN[C@H](C#Cc2cc3ncnc(Nc4ccc(OCc5cccc(F)c5)c(Cl)c4)c3s2)C1`, for which the inhibition in experiment [1] was determined as 1.25%; in experiment [2] it was 4.89%; in experiment [3] it was 4.19%; in experiment [4], 3.76%; in experiment [5], 8.35%; in [6] it was 2.82%. Also, the inhibition is 5.03% in [7]; 3.49% in [8]; 6.24% in [9]; -3.4% in [10]; -1.68% in [11]; 2.47% in experiment [12]. Also, the inhibition in experiment [13] is 4.23%; in experiment [14] it was -3.39%; in [15] it was 3.3%; in [16] it was 5.52%; in experiment [17], 4.14%; in [18] it was -1.08%. Also, the inhibition in experiment [19] is 0.74%; in experiment [20] it was 0.6%.

Consider `ON=C1CCc2cc(-c3nc(C4CCNCC4)[nH]c3-c3ccncc3)ccc21`, for which the inhibition in experiment [1] came out at 1.59%; in experiment [2], 0.98%; in experiment [3], 1.65%; in experiment [4], 1.37%; in experiment [5] it was 4.12%; in experiment [6], 2.45%. Further, the inhibition in [7] was 4.92%; in experiment [8] it was 2.12%; in experiment [9] it was 6.46%; in experiment [10], -1.8%; in experiment [11] it was 2.54%; in experiment [12], 0.32%. In addition, the inhibition in experiment [13] was 2.67%; in experiment [14], 1.43%; in [15], -1.75%; in [16], -0.84%; in experiment [17], -2.02%; in experiment [18], -1.11%. Further, the values for the inhibition in experiment [19] and in experiment [20] were 3.08% and -4.87%, respectively.

As to `CC(C)c1ccc2c(c1)NC(=O)/C2=N/Nc1ccc(S(N)(=O)=O)cc1`, the inhibition is 6.52% in experiment [1]; 4.59% in experiment [2]; 28.8% in experiment [3]; 6.22% in experiment [4]; 32.8% in [5]; -0.35% in experiment [6]. For the same compound, the inhibition in [7] was 2.81%; in [8], 3.65%; in experiment [9], 25.7%; in [10], -0.26%; in experiment [11], 0.13%; in experiment [12] it was 1.27%. The inhibition is 14% in experiment [13]; 0.14% in [14]; 6.03% in [15]; 0.98% in experiment [16]; 1.26% in [17]; -0.25% in experiment [18]. In addition, the inhibition in experiment [19] is 0.07%; in experiment [20] it was -1.01%.
